The campaign covered roughly 220,000 compounds. About 910 (0.41%) were called active. The full list was thinned out, with actives kept by preference. Results with a measured potency or affinity are listed apart. Values without a mark were called inactive.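 Rule for the calls: active = primary inhibition above the hit cutoff, then over 50% inhibition at one or more dose response concentrations (cut at about 23% in these data, passing the limit was not always enough); inconclusive = conflicting primary data, or primary hits not chosen for dose response; inactive = low primary inhibition, or under 50% at every dose.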 Where a SMILES comes first, the peptide text is derived from it.
biological target: Aminopeptidase N (Plasmodium falciparum (isolate 3D7)) (UniProt O96935); assay: P. falciparum M1AAP inhibitors, biochemical, fluorogenic H-Leu-NHMec substrate, 1536-well (AID 1445); details: recombinant M1AAP, H-Leu-NHMec fluorogenic kinetic assay; at 30 µM, active compounds read high unless noted;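 note: plate controls were DMSO full reaction for no effect and no enzyme background for full effect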
Sequence (O96935 whole entry, looked up): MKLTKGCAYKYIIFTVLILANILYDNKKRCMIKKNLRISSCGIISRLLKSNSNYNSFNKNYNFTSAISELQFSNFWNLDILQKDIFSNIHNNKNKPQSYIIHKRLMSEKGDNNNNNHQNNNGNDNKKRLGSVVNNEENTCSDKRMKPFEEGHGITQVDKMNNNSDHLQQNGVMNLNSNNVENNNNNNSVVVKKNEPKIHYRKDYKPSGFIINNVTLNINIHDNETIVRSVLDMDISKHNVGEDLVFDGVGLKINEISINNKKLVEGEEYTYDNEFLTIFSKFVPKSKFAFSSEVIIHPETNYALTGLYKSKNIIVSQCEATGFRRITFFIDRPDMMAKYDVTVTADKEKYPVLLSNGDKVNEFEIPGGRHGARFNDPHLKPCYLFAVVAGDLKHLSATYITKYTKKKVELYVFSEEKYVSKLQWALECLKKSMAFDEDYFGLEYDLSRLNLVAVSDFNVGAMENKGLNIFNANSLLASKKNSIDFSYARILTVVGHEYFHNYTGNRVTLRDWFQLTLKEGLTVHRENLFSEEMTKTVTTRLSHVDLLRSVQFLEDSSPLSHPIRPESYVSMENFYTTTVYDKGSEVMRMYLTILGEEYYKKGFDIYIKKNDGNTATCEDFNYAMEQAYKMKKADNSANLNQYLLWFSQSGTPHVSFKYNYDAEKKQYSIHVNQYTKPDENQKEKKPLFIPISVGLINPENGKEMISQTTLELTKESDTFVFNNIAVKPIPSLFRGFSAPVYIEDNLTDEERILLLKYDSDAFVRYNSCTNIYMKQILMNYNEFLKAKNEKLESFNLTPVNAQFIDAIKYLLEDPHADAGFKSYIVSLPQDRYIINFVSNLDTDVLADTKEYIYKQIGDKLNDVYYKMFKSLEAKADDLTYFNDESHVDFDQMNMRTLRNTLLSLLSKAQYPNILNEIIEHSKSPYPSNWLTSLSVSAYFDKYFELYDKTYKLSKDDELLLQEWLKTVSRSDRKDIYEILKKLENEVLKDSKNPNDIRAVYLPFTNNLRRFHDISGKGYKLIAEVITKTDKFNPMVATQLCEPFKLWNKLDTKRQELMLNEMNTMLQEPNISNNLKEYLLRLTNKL

| Compound | inhibition |
| --- | --- |
| CC(=O)/C(N=Nc1ccc(C(=O)O)cc1)=C(\C)O | 7.52% |
| COC(=O)Cc1[nH]n(-c2ccccc2)c(=O)c1C=Nc1ccc(C)cc1 | -0.62% |
| Cc1nc2ccc(Cl)cc2nc1C | 5.55% |
| Cc1[nH]n(-c2ccccc2)c(=O)c1N=Nc1ccccc1 | 4.86% |
| CC(C)S(=O)(=O)C1=NSC2=NC(=O)/C(=C\c3ccc(-c4cccc(C(=O)O)c4)o3)C(=N)N21 | 17.7% |
| COc1ccc(/C=C/C(=O)c2ccc(Cl)s2)cc1O | 9.54% |
| N#Cc1c(N)sc(=S)c2c1CCCC2 | 9.2% |
| O=C1OC(c2cccs2)=N/C1=C/c1ccc(-c2cccc(C(=O)O)c2)o1 | 10.5% |
| O=C(CSc1nnc(CNc2ccc(Cl)cc2)o1)Nc1nc2ccccc2s1 | -13% |
| CCc1cc(=O)oc2cc(C)c(CN3CCCC3)c(O)c12 | 13.6% |
| CC1(C)CC(=O)c2sc(NS(=O)(=O)c3ccc(F)cc3)nc2C1 | 5.81% |
| Cc1ccc(C(=O)NCc2ccc(Cl)c(Cl)c2)o1 | 7.75% |
| CC(Oc1cc(F)ccc1[N+](=O)[O-])C(=O)N(C)CC(=O)Nc1ccccc1C(F)(F)F (configuration not stated) | 7.16% |
| COc1ccc([N+](=O)[O-])cc1/C=N/NC(=O)/C(=C\c1cccs1)NC(=O)c1ccccc1 | 4.13% |
| CCOc1cccc(Nc2cc3n(c(=O)n2)CCc2cc(OC)c(OC)cc2-3)c1 | 12.6% |
| CC(=O)Nc1cc2c(cc1[N+](=O)[O-])OCCO2 | 6.17% |
| Cc1ccc(C(=O)NCC(=O)OCC(=O)c2c(N)n(C)c(=O)n(C)c2=O)s1 | 5.58% |
| COc1ccc(C(=O)/C(=C\c2sccc2C)c2nc3ccccc3o2)cc1 | 2.1% |
| Clc1cccc(-c2ccc(CNCCCN3CCOCC3)o2)c1 | 2.45% |
| COc1ccc(NC(=O)C2C3C=CC(C3)C2C(=O)NCc2ccco2)cc1 (configuration not stated) | 4.82% |
| Cc1nnc(SCC(=O)Nc2cccc(C(F)(F)F)c2)[nH]c1=O | 3.06% |
| C=C1c2ccccc2NC(=O)N1c1ccc(C)cc1 | -1.9% |
| Cc1nc2ccccc2c2oc(C(=O)NC3CC3)cc12 | 1.86% |

| Compound | inhibition |
| --- | --- |
| CCN1C(=S)SC(=O)C1=C1C=C(C)N(CCO)C(C)=C1 | 26.2% (active) |
| O=C1c2ccccc2NC2(CCCC2)N1NS(=O)(=O)c1ccccc1 | 7.28% |
| CCOc1ccccc1C(=O)Nc1nnc(SCC(=O)N2CCOCC2)s1 | 2.46% |
| O=C(CCCc1nc2ccccc2s1)NNC(=O)CCN1CCN(Cc2ccccc2)CC1 | 2.9% |
| CCCNC(=O)NCCc1c(C)[nH]c2ccccc12 | 23.5% (active) |
| CC1(C)COC(c2coc3ccccc3c2=O)OC1 | 2.08% |
| COc1ccccc1N1CCN(C(=O)c2ccc3nc[nH]c3c2)CC1 | 4.75% |
| COc1ccc(N2CCN(Cc3nc4ccsc4c(=O)[nH]3)CC2)cc1 | 13.2% |
| Cc1ccc(S(=O)(=O)Nc2nc(C)c(C(=O)Nc3ccccc3)s2)cc1 | 4.37% |
| S=C(NCCCn1ccnc1)NC1CCCCC1 | 6.56% |
| Cc1ccc(S(=O)(=O)Nc2nc3ccccc3nc2NCc2ccco2)cc1 | 10.1% |
| O=C1/C(=C/c2cccs2)SC(=S)N1c1ccccc1 | 5.36% |
| CC1=C(C(N)=O)C(c2cccs2)NC(=O)N1 (configuration not stated) | 0.41% |
| CC1=CN2C(=N)/C(=C/c3ccc(C)o3)C(=O)N=C2S1 | 20.6% |
| NS(=O)(=O)c1ccc(CCNC(=O)c2ccc(Cn3c(=O)[nH]c4ccccc4c3=O)cc2)cc1 | 4.04% |
| Cc1onc(-c2ccccc2)c1NC(=O)Nc1c(-c2ccccc2)noc1C | 5.84% |
| Oc1ccc2ccccc2c1CNc1cnc2ccccc2c1 | 24.4% (active) |
| COc1cc(/C=C2/SC(=S)N(c3c(C)n(C)n(-c4ccccc4)c3=O)C2=O)ccc1O | 11.3% |
| O=C1CC(c2ccco2)CC(O)=C1C=Nc1cc(Cl)cc(Cl)c1 (configuration not stated) | -0.66% |
| Cc1nn(-c2ccccc2)c(Cl)c1/C=N/Nc1nnc(C)c(=O)[nH]1 | -2.22% |
| CCS(=O)(=O)N1CCC(C(=O)NCc2ccc3c(c2)OCO3)CC1 | 21.3% |
| CCOC(=O)c1cc2sccc2n1CC(=O)OC | 5.03% |
| O=C1N(c2ccccc2)C[C@@H]2C[C@@H](c3cccs3)N3CCC[C@@]123 | 2.6% |

| Compound | inhibition |
| --- | --- |
| O=C(O)CSCC(=O)Nc1ccc(-c2nc3ccccc3s2)cc1 | 7.28% |
| COc1ccc(CNC(=O)C2CCN(S(=O)(=O)c3cccc4cccnc34)CC2)cc1 | 11.4% |
| C/C(=N\NC(=O)c1cc2ccccc2cc1O)c1cc2ccccc2o1 | 3.43% |
| CC(C)[C@H](NC(=O)[C@H](CC(=O)O)NC(=O)[C@H](CCCCN)NC(=O)[C@@H](N)CCCN=C(N)N)C(=O)N[C@@H](Cc1ccc(O)cc1)C(=O)O (H-RKDVY-OH) | -1.63% |
| O=C(NN1C(=O)c2ccccc2NC1c1ccco1)c1ccc(Br)cc1 (configuration not stated) | 5.55% |
| O=C(CSc1nc2ccccc2nc1SCC(=O)N1CCCCC1)N1CCCCC1 | 42.7% (active) |
| CCOc1c(Cl)cnn(-c2ccc(C)cc2)c1=O | -0.82% |
| O=C(OCC(=O)N1CCc2ccccc21)c1nc(Cl)ccc1Cl | 0.15% |
| O=C(Nc1ccccc1[N+](=O)[O-])c1cc2ccccc2nc1Cl | 0.38% |
| CC(=O)NN1C(=O)c2ccccc2NC1c1ccoc1 (configuration not stated) | 4.92% |
| CCCCCn1c(NC2CCCCC2)nc2c1c(=O)[nH]c(=O)n2C | 9.39% |
| C=CCn1c(CCNC(=O)c2ccccc2F)nnc1SCC(=O)Nc1nc(C)cs1 | -1.07% |
| Cc1cc[n+](-c2nc3ccccc3nc2C(=C=[N-])C#N)cc1 | 4.51% |
| CC(=O)Nc1ccc(-c2nnc(SCC(=O)Nc3ccc4c(c3)oc3ccccc34)n2C)cc1 | 8.23% |
| CN1C(=O)/C(=N/OC(=O)c2ccccc2)c2ccccc21 | -0.99% |
| c1ccc(-c2ccc(CN3C[C@@H]4C(c5ccccc5)C5(c6ccccc6)CC4(C5)[C@H]3c3ccccc3)cc2)cc1 (some centres not stated) | -2.33% |
| C=CCOC(=O)c1[nH]c2c(c1C)C(=O)CC(c1ccco1)C2 (configuration not stated) | 9.27% |
| COc1ccccc1C(=O)Nc1ccccc1C(=O)N1CCCC1 | 5.88% |
| O=C(NCc1ccccc1)c1onc(CSc2ccccn2)c1C(=O)NCc1ccccc1 | 4.51% |
| COC(=O)C1=NN(C(=O)c2ccc(Br)cc2)C(O)(C(C)(C)C)C1 (configuration not stated) | 53.2% |
| C=CCn1c(=N)c(C(=O)NCCCOC)cc2c(=O)n3cc(C)ccc3nc21 | 4.34% |
| O=C(CNC(=S)N(CCCN1CCOCC1)Cc1cccs1)NC1CCCC1 | 5.27% |
| CCOc1ccccc1C1C(C(=O)OC)=C(N)OC2=C1C(=O)CCC2 (configuration not stated) | 3.31% |

| Compound | inhibition |
| --- | --- |
| COC(=O)CC[C@@H](C(=O)O)N1C(=O)c2ccccc2C1=O | 1.27% |
| C=C(C)c1cccc(C(C)(C)NC(=O)Nc2cc(C)ccn2)c1 | 14.8% |
| Cc1nc2c(c3c1[nH]c1ccccc13)C(O)CC(C)(C)C2 (configuration not stated) | 22.4% |
| COc1cccc(NC(=O)C2CCCN(S(=O)(=O)c3cccc4cccnc34)C2)c1 (configuration not stated) | 4.01% |
| Clc1ccc(/C=N\Nc2ccccc2)cc1 | 4.31% |
| O=C(Nc1ccc(F)cc1)c1ccccc1S(=O)(=O)c1ccccc1[N+](=O)[O-] | 10.1% |
| O=C1c2ccccc2C(=O)N1n1c(=O)[nH]c2ccccc2c1=O | 2.13% |
| O=C(Nc1cccc(NC(=O)c2cccs2)c1)c1ccco1 | 14.8% |
| O=C1OC(/C(=C\Nc2ccccc2)[N+](=O)[O-])c2ccccc21 (configuration not stated) | 7.21% |
| O=C(CN1CCC(NC(=O)c2ccc(F)cc2)CC1)NCc1ccccc1F | 31.9% |
| CCOc1ccc2nc(NC(=O)CSc3ccc(Cl)cc3)sc2c1 | 2.68% |
| CC(=O)c1cccc(NC(=O)N2CCCc3ccccc32)c1 | 7.74% |
| Cc1ccc(C(c2nnnn2CCC(C)C)N2CCN(C)CC2)cc1 (configuration not stated) | -0.91% |
| CS(C)(=O)=NS(=O)(=O)c1ccc(Cl)cc1 | 1.82% |
| Cc1nc(Cl)sc1C(=O)Nc1ccccc1 | 2.8% |
| COc1ccc(NC(C)=O)cc1S(=O)(=O)N1CCN(C/C=C/c2ccccc2)CC1 | 2.09% |
| O=c1oc2cc(O)ccc2c2c1CCCC2 | 10.5% |
| O=S(=O)(Nc1cccnc1)c1cccc(Cl)c1 | -0.41% |
| CCSc1ncc(Cl)c(C(=O)Nc2ccccc2)n1 | 2.17% |
| CCC(C)NC(=O)CSc1nc2ccsc2c(=O)n1NC(=O)c1ccccc1 (configuration not stated) | 15.2% |
| CN1C(=O)c2ccc(C(=O)NCc3ccccc3)cc2C1=O | 5.4% |
| O=c1ccc2ccc(Oc3ccc([N+](=O)[O-])cc3[N+](=O)[O-])cc2o1 | 11.5% |
| CSc1nnc(-c2cc[n+](C)cc2)n1CCO | -2.01% |

From PubChem BioAssay AID1445 (SRMLSC, 2008)
